We go through 27 compounds from PubChem BioAssay AID1159606 (Sanford-Burnham Center for Chemical Genomics, 2016).

Screen size: about 360,000 compounds; about 7,300 (2%) were called active. No stated cut-off is given here; in the data, active means inhibition above about 50%; inactive means the rest. The list comes from a sample in which actives are over-represented; it also holds similar structures and randomly drawn compounds.

This assay is described as follows: blockers of TWEAK-induced Fn14 reporter activity – luciferase reporter cells, uHTS, primary screen (AID 1159606). To be noted: TWEAK-stimulated Fn14 reporter cells, luciferase luminescence, 8 h; at 10 µM; hits give high values.
As for `CNC(=O)c1sc(Nc2ccc(OCc3ccccc3)cc2)nc1C`, the inhibition was 32.3% (inactive).

On to `NS(=O)(=O)c1ccc(NC(=O)COC(=O)CCc2c[nH]c3ccccc23)cc1`, for which the inhibition is -2.39% (inactive). The figure for `CC(=O)c1ccc(-c2cnc3c(NC=O)cc(-c4cccc(NS(C)(=O)=O)c4)cn23)cc1` is -8.7% (inactive); for `Cc1ccc(N/C=C/C(=O)c2ccccc2)cc1C` it is 66.8% (active). The figure for `COc1ccc(CCNC(=O)CCC(=O)NC2CCCCC2)cc1OC` is 4.09% (inactive). The figure for `CCOC(=O)C1(CC2CCCCO2)CCN(Cc2nc(-c3cccs3)oc2C)CC1` (configuration not stated) is -0.53% (inactive); for `O=C(O)C(=Cc1ccc([N+](=O)[O-])cc1)CCc1ccccc1` it is -10.9% (inactive); for `CCCc1cc(=O)oc2c(C)c(OC(C)C(=O)NCC(O)c3ccccc3)ccc12` (configuration not stated) it is -28.2% (inactive). With `CC(C)(C)Oc1ccccc1Nc1nc(NCCO)nc(N2CCCC2)n1`, the inhibition is -8.68% (inactive). The figure for `CCc1nccn1CCC(=O)N1CCCC(N2CCN(c3ccccc3F)CC2)C1` (configuration not stated) is -3.5% (inactive). The figure for `O=C(CN1C(=O)c2ccccc2S1(=O)=O)N1CCc2ccccc21` is 103% (active); for `S=C(Nc1cccnc1)Nc1ccccn1` it is -12.4% (inactive); for `CCOC(=O)c1c(C)oc2cc(Sc3ccccc3)c(O)c(O)c12` it is -4.97% (inactive). As for `CCOc1ccc2c(c1)c(=O)c(S(=O)(=O)c1ccc(C)cc1)cn2CC`, the inhibition is -0.17% (inactive). Take `O=C(NC(Nc1nc2ccc([N+](=O)[O-])cc2s1)(C(F)(F)F)C(F)(F)F)c1ccccc1`: the inhibition is 57.6% (active). The figure for `Cc1ccc(-c2ccc(CN3C(C)C(=O)N(Cc4cn(CCC5OCCCO5)nn4)CCS3(=O)=O)cc2)cc1` (configuration not stated) is 5.69% (inactive); for `Cc1cccc(OCC(=O)NCC(=O)N/N=C/c2ccc(N(C)C)cc2)c1` it is -4.48% (inactive); for `Cc1nn(-c2ccccc2)c(Cl)c1/C=C/C(=O)c1ccc(O)cc1` it is 57.3% (active). Take `O=C(Nc1nccs1)C1CCN(S(=O)(=O)c2ccc(Cl)c(C(F)(F)F)c2)CC1`: the inhibition is 73.5% (active). As to `COc1ccc(CNc2nnnn2C)cc1`, the inhibition was 2.29% (inactive).

Regarding `CCc1nc2ccc(C(=O)Nc3ccc(OC)c(OC)c3)cn2c1N(C)C(=O)c1cccc(OC)c1`, the inhibition was -18.4% (inactive). The figure for `CCCCN(C(C)=O)c1ccc2c(c1)C1CC2CCN1Cc1ccccc1` (configuration not stated) is -18% (inactive); for `CC1CC(=S)Nc2ccccc2N1Cc1ccccc1` (configuration not stated) it is 13.5% (inactive).

In the case of `O=C(CCS(=O)(=O)c1ccccc1)Nc1nc2c(s1)CCCC2`, the inhibition is 22% (inactive). The figure for `Cc1ccsc1C(=O)OCC(=O)NCCc1ccccc1` is -22.4% (inactive). The figure for `CCOC(=O)[C@]12CCCC=C1N(Cc1ccc3c(c1)OCO3)C(=O)[C@H](CC(=O)N1CCN(C(=O)c3ccco3)CC1)C2` is 10.3% (inactive); for `O=C(Nc1cccc2ccccc12)c1[nH]c(-c2ccccc2)c2c1C(=O)N(C1CC1)C2=O` it is -46.7% (inactive).

By inhibition is commonly meant the change of the read-out against control, counted positive when it falls.
